Results on 25 compounds are retold here after PubChem BioAssay AID1645838 (ICCB-Longwood Screening Facility, Harvard Medical School, 2021).

Where “and” joins values, the source holds several entries; their conditions need not be identical. Equal values may be shown once. The whole screen tested about 2,000 compounds, of which about 100 (5%) were called active. Rule as the data show it: active = z-score above about 2; inactive = the rest. For the sample, actives were picked, then their nearest neighbours and some compounds at random.

This experiment in a line: modulators of mitochondrial supercomplex assembly, cell-based, luminescence, Hoechst nuclei count (AID 1645838).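 As to all read-outs here: control cybrid cells.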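 As to z-score: higher means more mitochondrial supercomplex formation.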 Conditions: Cells, luminescence/Hoechst cell count ratio, supercomplex reporter; for z-score: stronger effect = higher value; for cell count: measured here: cell number, Hoechst nuclei count.
Where [1] appears, read: library stock concentration (final well concentration not given) 80 uM.
Setting [2] is: library stock concentration (final well concentration not given) 400 uM.
The mark [3] stands for this setting: library stock concentration (final well concentration not given) 2 mM.
Where [4] appears, read: library stock concentration (final well concentration not given) 10 mM.
Where [5] appears, read: library stock concentration (final well concentration not given) 46 uM.
Setting [6] is: library stock concentration (final well concentration not given) 278 uM.
Where [7] appears, read: library stock concentration (final well concentration not given) 1.67 mM.

Turning to `CC1CN(CC(=O)Nc2ccc3c(c2)Cc2cccc(-c4cc(=O)cc(N5CCOCC5)o4)c2S3)CC(C)O1` (stereo not given), the z-score is, setting by setting: under setting [1], -0.376 (inactive); under setting [2], -0.656 (inactive); under setting [3], 0.69 (inactive); under setting [4], 4.45 (active). In addition, the cell count stood at 6150 under setting [1], 6090 under setting [2], 4680 under setting [3] and 1840 under setting [4].
Regarding `O=c1cc(-c2cccc3c2Sc2ccccc2S3)oc(N2CCOCC2)c1`, the z-score was -0.163 (inactive) under setting [5]; -0.486 (inactive) under setting [1]; -0.0765 (inactive) under setting [6]; -0.335 (inactive) under setting [2]; -0.27 (inactive) under setting [7]; -0.523 (inactive) under setting [3]. Moreover, the z-score under setting [4] was 0.302 (inactive) and 0.32 (inactive). Moreover, the cell count runs as follows: under setting [5], 6030; under setting [1], 4590; under setting [6], 5590; under setting [2], 4700; under setting [7], 5740; under setting [3], 4720. The cell count under setting [4] was 3610 and 4370.
With `CCCCCCCCCCCCCCCCCCCCCC(=O)NCCO`, the z-score is 0.434 (inactive) and the cell count stood at 5500.
Take `O=C(O)CCC/C=C\C[C@H]1[C@@H](/C=C/[C@@H](O)CCc2ccccc2)[C@H](O)C[C@@H]1O`: the z-score is -0.319 (inactive) and the cell count worked out at 5160.
Regarding `CCCCCC(=O)Nc1c(C)cc(Br)cc1C`, the z-score is, setting by setting: under setting [1], 0.207 (inactive); under setting [2], 0.413 (inactive); under setting [3], -0.729 (inactive); under setting [4], -0.28 (inactive). The cell count under setting [1] is 4910, the cell count under setting [2] came to 4850, the cell count under setting [3] stood at 5330 and the cell count under setting [4] came out at 4660.
`O=C(CCCCc1ccccc1)C(F)(F)C(F)(F)F`: the z-score is -0.184 (inactive) and the cell count came to 5310.
In the case of `CC(=O)N[C@@H](CSC/C=C(\C)CC/C=C(\C)CC/C=C(\C)CCC=C(C)C)C(=O)O`, the z-score is 1.41 (inactive) and the cell count was found to be 5420.
As for `Cn1cnc2c(NCc3ccccc3)nc(NCCO)nc21`, the z-score is 0.158 (inactive) and the cell count was determined as 4830.
For `CCC(CO)Nc1nc(NCc2ccccc2)c2ncn(C(C)C)c2n1` (stereo not given), the z-score runs as follows: under setting [1], -0.719 (inactive); under setting [2], -0.53 (inactive); under setting [3], -0.509 (inactive); under setting [4], 0.143 (inactive). Besides, the cell count stood at 5300 under setting [1], 4780 under setting [2], 4590 under setting [3] and 3210 under setting [4].
On to `NC(=O)c1cnc(NCCc2ccc(O)c(Cl)c2)nc1NCc1ccccc1`, for which, for the setting “library stock 10 mM”, the outcome is “inactive; censored for cell count”. The z-score is, setting by setting: under setting [5], -1.13 (inactive); under setting [6], -0.967 (inactive); under setting [7], 6.17 (active). The cell count under setting [5] is 7430, the cell count under setting [6] worked out at 6770 and the cell count under setting [7] turned out to be 1590.
For the compound `CC(O)C(O)C1CNc2nc(N)[nH]c(=O)c2N1` (stereo not given), the outcome (library stock 10 mM) was “inactive; censored for cell count”. Further, the z-score is, setting by setting: under setting [1], -0.395 (inactive); under setting [2], -0.667 (inactive); under setting [3], -0.491 (inactive). In addition, the cell count under setting [1] worked out at 5380, the cell count under setting [2] is 5520 and the cell count under setting [3] stood at 4750.
`C#C[C@]1(O)CC[C@@H]2[C@@H]3CCc4cc(O)ccc4[C@@H]3CC[C@@]21C`: the z-score under setting [1] is -0.386 (inactive), the z-score under setting [2] was -0.396 (inactive), the z-score under setting [3] was -0.217 (inactive) and the z-score under setting [4] is -0.397 (inactive). Moreover, the cell count stood at 5910 under setting [1], 5660 under setting [2], 5810 under setting [3] and 5370 under setting [4].
As for `C[C@H](CCCO)[C@H]1CC[C@H]2[C@@H]3[C@H](O)C[C@H]4C[C@H](O)CC[C@]4(C)[C@H]3C[C@H](O)[C@]12C`, the z-score was -0.0135 (inactive) and the cell count came out at 5570.
In the case of `O=C(Nc1cccc(Br)c1)c1cccc(S(=O)(=O)N2CCCCCC2)c1`, the z-score is, setting by setting: under setting [5], -0.0641 (inactive); under setting [6], 0.273 (inactive); under setting [7], 0.0446 (inactive); under setting [4], -0.0353 (inactive). Also, the cell count is, setting by setting: under setting [5], 6460; under setting [6], 6210; under setting [7], 6270; under setting [4], 5890.
As for `O=C(O)c1cccc(S(=O)(=O)N2CCc3ccccc3C2)c1`, the z-score was -0.371 (inactive) under setting [1], 0.24 (inactive) under setting [2], -0.13 (inactive) under setting [3] and 0.0481 (inactive) under setting [4]. The cell count by setting is: under setting [1], 5540; under setting [2], 4830; under setting [3], 5230; under setting [4], 4980.
Consider `CC(=NNC(=O)c1cccc(S(=O)(=O)N2CCOCC2)c1)c1cc(Cl)ccc1O`, for which the outcome (library stock 278 µM) was “inactive; censored for cell count”. Further, the z-score under setting [5] is -0.349 (inactive), the z-score under setting [7] was 3.11 (active) and the z-score under setting [4] was 3.02 (active). Also, the cell count amounted to 7290 under setting [5], 2520 under setting [7] and 1770 under setting [4].
Take `O=C(O)CCCCCC[C@@H]1[C@@H](CC[C@@H](O)CCc2cccc(C(F)(F)F)c2)[C@H](O)C[C@@H]1O`: the z-score was -0.0245 (inactive) and the cell count is 4710.
Take `COc1ccc(-c2nc3cc(F)ccc3s2)cc1OC`: the z-score was -0.706 (inactive) and the cell count was found to be 5090.
Turning to `O=C(/C=C/c1cccc(C(=O)NO)c1)NO`, the z-score was 3.39 (active) and the cell count is 4470.
As for `O=C(O)/C=C/c1ccc(O)c(O)c1`, the z-score was -0.483 (inactive) and the cell count was found to be 5860.
On to `COc1ccc(/C=C/C(=O)Nc2c(O)cccc2C(=O)O)cc1OC`, for which the z-score was -0.476 (inactive) and the cell count stood at 5390.
For `CCCCCCCCCC(=O)N[C@@H](CN1CCOCC1)[C@@H](O)c1ccccc1`, the z-score was 0.0636 (inactive) and the cell count stood at 5620.
Regarding `COC1CC2CCC(C)C(O)(O2)C(=O)C(=O)N2CCCCC2C(=O)OC(C(C)CC2CCC(O)C(OC)C2)CC(=O)C(C)C=C(C)C(O)C(OC)C(=O)C(C)CC(C)C=CC=CC=C1C` (stereo not given), the z-score reads like this: under setting [1], 0.756 (inactive); under setting [2], 0.731 (inactive); under setting [3], 1.2 (inactive); under setting [4], 1.21 (inactive). Further, the cell count came to 2980 under setting [1], 3130 under setting [2], 2660 under setting [3] and 2720 under setting [4].
In the case of `CO[C@H]1C[C@@H]2CC[C@@H](C)[C@@](O)(O2)C(=O)C(=O)N2CCCC[C@H]2C(=O)O[C@H]([C@@H](C)C[C@@H]2CC[C@@H](O)[C@H](OC)C2)CC(=O)[C@H](C)/C=C(\C)[C@@H](O)[C@@H](OC)C(=O)[C@H](C)C[C@H](C)/C=C/C=C/C=C/1C`, the z-score is 2.24 (active) and the cell count is 4010.
Turning to `COC1C[C@@H]2CCC(C)[C@@](O)(O2)C(=O)C(=O)N2CCCC[C@@H]2C(=O)O[C@@H](C(C)CC2CCC(n3cnnn3)C(OC)C2)CC(=O)C(C)C=C(C)C(O)C(OC)C(=O)C(C)CC(C)C=CC=CC=C1C` (stereo not given in full), the z-score under setting [1] was 0.366 (inactive), the z-score under setting [2] was 0.334 (inactive), the z-score under setting [3] was 0.739 (inactive) and the z-score under setting [4] is 1.14 (inactive). In addition, the cell count under setting [1] was 4410, the cell count under setting [2] was 4360, the cell count under setting [3] stood at 4240 and the cell count under setting [4] stood at 3590.
